Consider seven molecules from PubChem BioAssay (NCI).

Test systems include DU-145 prostate; K-562 leukemia; MALME-3M melanoma; MDA-MB-231 breast; RXF 393 renal; SF-268 CNS; SF-295 CNS; SF-539 CNS; UACC-257 melanoma; M14 melanoma; HCT-15 colon; HT29 colon; SNB-75 CNS; SNB-19 CNS; PC-3 prostate; SK-MEL-5 melanoma; UACC-62 melanoma; LOX IMVI melanoma; SK-MEL-28 melanoma; U251 CNS.
What all share (test): NCI-60 one-dose screen, 48 h (100 = growth as untreated, 0 = no growth, -100 = all killed)
Conditions in all cases: 10 µM unless noted

SMILES strings stand for the structures. Compounds without any hit were thinned out: in the full panel of roughly 83,000, 20% have a hit.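 Results are percent growth after 48 hours of single-concentration exposure. 100 means growth as in untreated cells, lower positive values show inhibition; negative values down to -100 show cell death.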 A number with no mark means an inactive call. The source made the active and inactive calls. Rule for the calls: active = growth percent below 10; inactive = the rest.

For `O=C1C(Br)=C(c2ccccc2)C(=O)C(Br)=C1c1ccccc1`, the growth with DU-145 prostate was 105%; in the experiment on K-562 leukemia, 76.2%; with MALME-3M melanoma it was 114%; in the experiment with MDA-MB-231 breast, 94.6%; with RXF 393 renal it was 102%; in the experiment on SF-268 CNS it was 102%. Moreover, the growth in the experiment with SF-295 CNS is 97.9%; in the experiment on SF-539 CNS it was 98.6%; in the experiment on UACC-257 melanoma it was 96.2%; in the experiment on M14 melanoma, 104%; with HCT-15 colon, 85.7%; in the experiment on HT29 colon it was 110%. Also, the growth with SNB-75 CNS was 78%; with SNB-19 CNS it was 93.6%; in the experiment on PC-3 prostate, 91.5%; in the experiment with SK-MEL-5 melanoma, 98.5%; with UACC-62 melanoma, 83.1%; with LOX IMVI melanoma it was 97.5%. The growth with SK-MEL-28 melanoma is 107%.
As for `CCN(CC)c1ccc2c(c1)OS(=O)(=O)N=C2`, the growth was 108% with DU-145 prostate; 101% in the experiment with K-562 leukemia; 98.1% in the experiment on MALME-3M melanoma; 134% with MDA-MB-231 breast; 119% with RXF 393 renal; 97.7% in the experiment with SF-268 CNS. The growth was 99.4% with SF-295 CNS; 99.9% in the experiment with SF-539 CNS; 103% in the experiment with UACC-257 melanoma; 98.6% in the experiment with M14 melanoma; 102% in the experiment with HCT-15 colon; 111% with HT29 colon. Moreover, the growth in the experiment with SNB-75 CNS is 87.9%; in the experiment on SNB-19 CNS, 101%; with PC-3 prostate, 100%; in the experiment on SK-MEL-5 melanoma it was 99.5%; in the experiment with UACC-62 melanoma, 101%; with LOX IMVI melanoma it was 89.2%. In the experiment with SK-MEL-28 melanoma, the growth was 105%.
With `Cc1nc2cc(Nc3nc(N4CCCCC4)nc(N4CCOCC4)n3)ccc2n1Cc1ccccc1`, the growth was 5.36% (active) with DU-145 prostate; 84.3% in the experiment on K-562 leukemia; -3.76% (active) in the experiment on MALME-3M melanoma; 9.6% (active) in the experiment on MDA-MB-231 breast; -5.84% (active) in the experiment on RXF 393 renal; 69% in the experiment on SF-268 CNS. Moreover, the growth with SF-295 CNS is 78.9%; in the experiment on SF-539 CNS, 81.6%; in the experiment on UACC-257 melanoma, 60.4%; in the experiment on M14 melanoma it was 48.4%; in the experiment on HCT-15 colon, 21.3%; with HT29 colon it was -8.67% (active). Also, the growth with SNB-75 CNS was -12.7% (active); with SNB-19 CNS, 65.3%; in the experiment with PC-3 prostate it was 47.1%; in the experiment on SK-MEL-5 melanoma, 54.9%; in the experiment with UACC-62 melanoma, 32.1%; in the experiment with LOX IMVI melanoma, 1.44% (active). The growth with SK-MEL-28 melanoma was 46.6%.
`FC(F)(F)c1cc(CNc2nc(Cl)ncc2Br)cc(C(F)(F)F)c1`: the growth with DU-145 prostate is 98.9%; in the experiment with K-562 leukemia, 50.2%; with MALME-3M melanoma it was 91.1%; with MDA-MB-231 breast it was 89%; with RXF 393 renal, 92.6%; in the experiment on SF-268 CNS, 93.4%. The growth with SF-295 CNS is 88.4%; in the experiment on SF-539 CNS, 85%; in the experiment with UACC-257 melanoma it was 80.8%; in the experiment with M14 melanoma it was 93.9%; with HCT-15 colon, 79.7%; with HT29 colon, 98.4%. The growth in the experiment with SNB-75 CNS is 66.6%; in the experiment with SNB-19 CNS, 107%; in the experiment with PC-3 prostate, 80.2%; in the experiment with SK-MEL-5 melanoma it was 95.4%; with UACC-62 melanoma, 77.2%; in the experiment on LOX IMVI melanoma, 98.4%. Also, the growth in the experiment on SK-MEL-28 melanoma was 94%.
`Cc1cc(=O)c2c(C)ccc(C)c2[nH]1`: the growth in the experiment on DU-145 prostate is 115%; in the experiment on K-562 leukemia, 109%; in the experiment with MALME-3M melanoma it was 102%; in the experiment on MDA-MB-231 breast, 99.3%; in the experiment on RXF 393 renal, 90.7%; with SF-268 CNS it was 96.8%. Moreover, the growth with SF-295 CNS was 91.4%; in the experiment with SF-539 CNS, 107%; in the experiment with UACC-257 melanoma, 80.5%; in the experiment with M14 melanoma it was 97.8%; in the experiment with HCT-15 colon, 101%; in the experiment on HT29 colon, 111%. In addition, the growth is 101% in the experiment on SNB-75 CNS; 99.8% in the experiment on SNB-19 CNS; 100% with U251 CNS; 96.4% in the experiment with UACC-62 melanoma; 97.7% in the experiment on LOX IMVI melanoma; 109% in the experiment with SK-MEL-28 melanoma.
For `Cc1nc2cc(Nc3nc(Cl)nc(Nc4ccc(F)cc4)n3)ccc2n1Cc1ccccc1`, the growth with DU-145 prostate is 64%; in the experiment on K-562 leukemia, 85.2%; in the experiment on MALME-3M melanoma, 107%; in the experiment on MDA-MB-231 breast, 82.1%; in the experiment on RXF 393 renal, 77.1%; in the experiment with SF-268 CNS, 91.1%. Further, the growth in the experiment with SF-295 CNS was 96.4%; with SF-539 CNS it was 70.2%; in the experiment with UACC-257 melanoma, 89.7%; in the experiment on M14 melanoma, 109%; in the experiment on HCT-15 colon, 72.1%; with HT29 colon it was 94.5%. The growth is 90% in the experiment with SNB-75 CNS; 92.4% in the experiment on SNB-19 CNS; 78.8% in the experiment with PC-3 prostate; 92.4% in the experiment on SK-MEL-5 melanoma; 82.4% in the experiment with UACC-62 melanoma; 43.3% in the experiment on LOX IMVI melanoma. Also, the growth in the experiment with SK-MEL-28 melanoma is 106%.
For the molecule `CCCCCCCCCCCCCCNc1nc(CO)ncc1-c1ccc(C(F)(F)F)cc1`, the growth in the experiment with DU-145 prostate was 103%; with K-562 leukemia, 99.6%; with MALME-3M melanoma, 91.8%; in the experiment with MDA-MB-231 breast it was 118%; in the experiment with RXF 393 renal it was 99.8%; in the experiment on SF-268 CNS, 91.8%. For the same molecule, the growth with SF-295 CNS is 97%; with SF-539 CNS it was 95.6%; in the experiment with UACC-257 melanoma it was 94.7%; with M14 melanoma, 99.8%; in the experiment on HCT-15 colon, 103%; in the experiment with HT29 colon, 104%. Also, the growth in the experiment with SNB-75 CNS is 74.2%; with SNB-19 CNS, 118%; with PC-3 prostate, 94.6%; in the experiment on SK-MEL-5 melanoma, 98.5%; with UACC-62 melanoma, 95.5%; with LOX IMVI melanoma it was 91.6%. Besides, the growth in the experiment with SK-MEL-28 melanoma was 108%.
